Test results as given in PubChem BioAssay (NCI).
Compounds without any hit were thinned out: in the full panel of roughly 83,000, 20% have a hit.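 Negative percent growth values reflect cell death: -40 means 40% of the cells present at the start died, and -100 means all died.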 A number with no mark means an inactive call. Active and inactive are the calls of the source. The calls were made as follows: active = growth percent below 10; inactive = the rest.

Experiments:
Experiment in all cases: NCI-60 one-dose screen, 48 h (100 = growth as untreated, 0 = no growth, -100 = all killed)
Settings in all cases: 10 µM unless noted
[1] = tested on: HCT-15 colon
[2] = tested on: HT29 colon
[3] = tested on: SNB-75 CNS
[4] = tested on: SNB-19 CNS
[5] = tested on: U251 CNS
[6] = tested on: PC-3 prostate
[7] = tested on: SK-MEL-5 melanoma
[8] = tested on: UACC-62 melanoma
[9] = tested on: LOX IMVI melanoma
[10] = tested on: SK-MEL-28 melanoma

SMILES | growth [1] | growth [2] | growth [3] | growth [4] | growth [5] | growth [6] | growth [7] | growth [8] | growth [9] | growth [10]
CCCCC(=O)c1ccco1 | 102% | 103% | 86.8% | 86.4% | 102% | 85.8% | 98.8% | 94.9% | 99.6% | 103%
COc1ccc(/C(C)=C(/c2ccc(OCCCN(C)C)cc2)c2ccc(OC(=O)Cc3ccccc3)cc2)cc1 | 54.6% | 7.51% (active) | 79% | 90% | 55.1% | 71.9% | 79.5% | 70.2% | -5.23% (active) | 70.8%
N#C/C(=C/c1ccc([N+](=O)[O-])cc1)n1nnc2cc(F)c(F)cc21 | -7.15% (active) | 69.4% | 74.9% | 73.7% | 59% | 52.5% | 88.6% | 57.2% | 42.4% | 97.6%
Cc1nc2sc(C(=O)Nc3cccc(Cl)c3C)c(N)c2cc1C(=O)c1ccccc1 | 9.29% (active) | 3.07% (active) | 7.46% (active) | 12.7% | 15.6% | 6.12% (active) | 9.08% (active) | 17% | 35.8% | 42.7%
COc1cc(-c2nc(SCCC(C)C)nc(Nc3ccccc3Cl)c2C#N)cc(OC)c1OC | 93% | 89.1% | 89.3% | 98.9% | 106% | 81.4% | 89.2% | 81% | 101% | 98.8%
CCc1nc2c(=O)[nH]cnc2o1 | 110% | 108% | 82.5% | 112% | 99% | 99.4% | 103% | 108% | 94.2% | 106%
COC(=O)c1ccc2c(c1)C(=O)c1c-2n(CCCN)c(=O)c2cc([N+](=O)[O-])ccc12 | -96.1% (active) | -100% (active) | -99.2% (active) | -59.3% (active) | -100% (active) | -70.1% (active) | -100% (active) | -100% (active) | -100% (active) | -100% (active)
C#CCOc1ccc2ncnc(Nc3cccc(NC(=O)C=C)c3)c2c1 | 71.1% | 42.7% | 60.5% | 73.9% | 73.1% | 82.2% | 77.5% | 64.1% | 62.5% | 86.3%
COc1ccc2c(O)c(/C=C3\N=Nc4ccccc43)oc2c1C[C@@H]1CCNC[C@H]1F | 6.86% (active) | 12.3% | 51.1% | 84.1% | 10.1% | 68.3% | 63.9% | 76% | -82.7% (active) | -70.2% (active)
CC(C)=NNc1ccccn1 | 27.9% | 27.4% | 79.2% | 62.3% | 39.6% | 47.1% | 69.7% | 56.6% | 29.7% | 57.1%
O=C(CCCCC1CCSS1)Nc1ncnc2n[nH]c(-c3ccc(Oc4ccccc4)cc3)c12 (stereo not given) | 95.8% | 88.3% | 135% | 114% | 106% | 90.2% | 87.9% | 70.4% | 5.87% (active) | 47%
COc1ccc2c(c1)c(-c1noc(C(=O)c3cn(C)c4ccc(Br)cc34)n1)cn2C | 113% | 92.5% | 101% | 102% | 101% | 95.3% | 100% | 93% | 96.8% | 117%
CC(O)c1cnc(/C=C2\SC(=S)N(Cc3ccccc3)C2=O)s1 (stereo not given) | 83.6% | -8.15% (active) | 85.2% | 97.9% | 54.9% | 34% | 88.8% | 90.3% | 41.2% | 89.3%
CN1CCN(Cc2ccc(NC(=O)c3cncc(C#Cc4cnc(N)c5ccccc45)c3)cc2C(F)(F)F)CC1 | -82.8% (active) | -14.5% (active) | -73% (active) | -78.5% (active) | -98.5% (active) | -53.1% (active) | -98.1% (active) | -91.4% (active) | -92.1% (active) | -92.9% (active)
Cn1cc(-c2nonc2-c2c[nH]c3ccc(Br)cc23)c2cc(Br)ccc21 | 28.2% | 20.6% | -11.2% (active) | 42.8% | 42.9% | 43.4% | 70.3% | 53.9% | 24.8% | 59.4%
Nc1ncnc2c1N=C(c1ccc(Cl)cc1)CC(c1ccc3c(c1)OCO3)N2 (stereo not given) | 98.6% | 91.7% | 85.7% | 86.4% | 92.8% | 85.2% | 98% | 94.8% | 96.5% | 99.8%
C[C@@H]1CCC[C@H]1CC(N)C(=O)O (stereo not given in full) | 90.6% | 116% | 103% | 117% | 114% | 96.8% | 98.5% | 116% | 91.3% | 108%
CCCCCC(=O)OCC(=O)O[C@@H]1C[C@]2(C(C)C)O[C@@]1(C)[C@@H]1CC[C@@H](C)[C@H]1[C@@H]2OC(=O)/C=C/c1ccccc1 | 68.8% | 56.1% | 89% | 87% | 65.9% | 55.5% | 95.7% | 62.1% | 68.6% | 101%
Cc1ccc(/C=N/Nc2nc(Nc3ccccc3)nc(-n3nc(C)cc3C)n2)cc1 | 25.2% | 32.7% | 83.4% | 74.4% | 33.8% | 31.1% | -12.6% (active) | 44.9% | 32.6% | 68.6%
O=C(CSc1nc(-c2ccccc2)[nH]c1S(=O)(=O)c1ccccc1)NC1CC1 | 28.2% | 95.1% | 98.1% | 101% | 20.1% | 80.8% | 35.6% | 94.6% | 44.8% | 120%
C#CCOc1cccc(Nc2ncnc3c(NC(=O)C=C)cccc23)c1 | 21.3% | 5.3% (active) | 23% | 28.1% | 24.7% | 23.8% | 8.31% (active) | 17.4% | 8% (active) | 52.1%
CN(C)C1CCN(Cc2ccc(NC(=O)c3cncc(C#Cc4cnc(N)c5ncccc45)c3)cc2C(F)(F)F)CC1 | 53.2% | 19.3% | 127% | 97.8% | -51.5% (active) | 80.6% | 50.6% | 91.5% | 63.7% | -53.9% (active)
CN1CCN(c2ccc(NC(=O)c3cncnc3Nc3ccc(OCc4ccccn4)c(Cl)c3)cc2)CC1 | -44.4% (active) | -14.8% (active) | 59.8% | 69.6% | 2.96% (active) | 61% | 47.2% | -69.9% (active) | -22.1% (active) | -86% (active)
O=C(/C=C/c1ccccc1)c1cccc(OCCCOc2cccc(C(=O)/C=C/c3ccccc3)c2)c1 | 57.4% | 52.4% | 93.9% | 85.7% | 64.3% | 82.8% | 100% | 87.3% | 58.1% | 102%
C=C(C)[C@@H]1CC[C@]2(C(=O)O)CC[C@]3(C)[C@H](CC[C@@H]4[C@@]5(C)C[C@@H](Cc6cn(CCO[C@@H]7O[C@H](COC(C)=O)[C@H](OC(C)=O)[C@H](OC(C)=O)[C@H]7OC(C)=O)nn6)[C@H](O)C(C)(C)[C@@H]5CC[C@]43C)[C@@H]12 | 70.1% | 77.9% | 66.5% | 64.5% | 57.4% | 54.9% | 53.5% | 63.7% | 45.2% | 76.5%
Nc1ncnc2c1N=C(c1ccc3c(c1)OCO3)CC(c1ccc([N+](=O)[O-])cc1)N2 (stereo not given) | 77% | 86.6% | 59.5% | 86.6% | 86.8% | 47% | 70.3% | 64.8% | 75.5% | 110%
